# Pf Dd2 inh: Plasmodium falciparum Dd2 growth inhibition; 120,000 compounds, 4.3% hits; Potency, µM (doses to about 28.9 µM), for the others: at the top dose activity, negative = inhibition, hits mostly inhibitors; AID 1347417; P. falciparum Dd2 growth, SYBR Green, 72 h; active means well fitted inhibition curve with a large enough effect;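 further: plate controls were DMSO vehicle for no effect and reference drug for full effect; nearly all actives have a fitted effect of over 65% in size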
#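 Readout: SYBR Green fluorescence, 485 nm excitation, 535 nm emission, after ~16 h lysis at 37C. Before that, Dd2-infected red cells (2.5% hematocrit) grew 72 h with compound, 29 uM top final concentration.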
# Numbers without * were called inactive; i = inactive; [ ] = remark or other dose. The sample as a whole holds a higher share of hits than the screen did. Potency means the concentration at half of the fitted maximal effect.
SMILES,Pf Dd2 inh
O=C(NCc1cc2n(n1)CCNC2)C(c1ccccc1)C1CCCC1 (stereo not drawn),-29.8%
COc1ccc(CN2CC3(CCN(C(=O)Cn4c(=O)oc5ccccc54)CC3)C2=O)cc1,i
O=C(NC[C@H]1OC[C@@H](NC2CCCCC2)[C@@H]1O)C1CC1,-11.7%[44.1 µM]
Cc1ccccc1Nc1c(-c2c[nH]c3ccccc23)nc2ccc(Cl)cn12,i
COc1ccc(CNC(=O)Cn2c(C)cc3nc4n(c(=O)c32)CCCC4)cc1,i
Cc1noc([C@@H]2CC(F)(F)CN2C(=O)c2ccco2)n1,-24.5%
O=C(Cn1c(=O)n(Cc2ccc(C(=O)NCc3ccccc3Cl)cc2)c(=O)c2ccccc21)Nc1ccc(F)cc1,-26.0%
CCN1C(=O)C2(CCN(C(=O)c3c(C)noc3C)CC2)c2ccccc21,3.55µM*
CN1CCN(c2nc3c(c(=O)[nH]2)CCN(Cc2cccc(Br)c2)CC3)CC1,3.3%[5.79 µM]
COc1ccc(-c2cn3c(n2)sc2cc(C(=O)NCc4ccccc4)ccc23)cc1,16.1%
Cc1ccc(-n2cc(CN3CCN4CCCC4C3)c(-c3cccc(C)c3)n2)cc1 (stereo not drawn),12.6µM*
O=C(c1cncc(Br)c1)N1CCC(c2nc(C3CCOCC3)no2)CC1,i
O=C(Cc1ccc(N(Cc2ccc(F)cc2)C(=O)c2ccco2)cc1)NCc1ccc(F)cc1,-19.1%
CCOCCn1cnc(-c2ccccc2)c1-c1ccccc1OCC(N)=O,-16.3%
CN1CCN(C(=O)Cc2c[nH]c3ncc(-c4cccc(O)c4)cc23)CC1,-8.4%[44.1 µM]
Cc1ccc(Cn2c(=O)n(-c3ccccc3)c(=O)c3ccc(C(=O)NCc4ccco4)cc32)cc1,-16.0%
COc1ccc(CNC[C@H]2O[C@H](Cc3cc(-c4cccc(O)c4)on3)CC[C@@H]2O)cc1,i
COc1ccc(C(=O)NC2CCN(c3cnn(Cc4ccccc4)c(=O)c3)CC2)cn1,-7.2%
CO[C@H]1C(=O)N(C(C)C)[C@H]1C1CCN(C(=O)c2ccc3ncccc3c2)CC1,i
COc1ccc(Cl)cc1NC(=O)N1CCC2(CC1)Oc1ccccc1C(=O)N2Cc1ccc(F)cc1,12.6µM*
COc1cc(OC)c(-c2c(-c3ccccc3)ncn2CCF)cc1OC,10µM*
O=C(NC1CCN(c2cc(-c3ccc(F)cc3)[nH]n2)CC1)c1cc(F)ccc1Cl,i
COc1ccc(CN2C[C@H](O)C[C@H]2c2nc(CS(=O)(=O)c3ccc(F)cc3)no2)cc1,-22.0%
O=C(NCc1cccs1)c1ccc(Cn2c(SCc3cccc(F)c3)nc3cccnc32)cc1,-4.9%
COCC[C@]1(O)CCN(C(=O)c2cccc(OCC(N)=O)c2)C[C@H]1C,-5.0%
SMILES,Pf Dd2 inh
OCc1cccc(-c2ccc3ncc(Nc4cccc(F)c4)n3n2)c1,i
CN(Cc1cccc(OCC(O)CN2CCOCC2)c1)Cc1ccc2nonc2c1 (stereo not drawn),-27.6%
CCOc1ccc(CC(=O)NC2CCN(c3cc(-c4ccccc4)[nH]n3)C2)cc1OCC (stereo not drawn),7.94µM*
CC(CCc1ccccc1)NC(=O)c1ccc(Cn2ccn3nc4c(c3c2=O)CCCC4)cc1 (stereo not drawn),8.91µM*
COc1ccc(-c2csc3ncnc(Nc4cc(OC)cc(OC)c4)c23)cc1,i
CCCc1cnc2c(c1SCC(=O)Nc1ccccc1OCC)c(=O)n(C)c(=O)n2C,1.6%
COc1ccc(CCNc2nc(SCc3ccc(Cl)cc3)nc3ccccc23)cc1OC,-16.7%
COc1ccc(C(=O)N2CCCC(n3cc(-c4nc(C5CC5)no4)nn3)C2)cc1F (stereo not drawn),i
CCOCCOC1CCN(C(=O)c2cc3ccccc3[nH]2)CC1,-6.0%
CCc1ccccc1N(CC)C(=O)C1CCN(c2ncnc3c2nc2n3CCCCC2)CC1,11.2µM*
O=C(Cn1cccc1-c1nc(-c2ccc(F)cc2)no1)Nc1ccc(F)c(F)c1,i
COCCNc1oc(-c2ccccc2)nc1S(=O)(=O)c1ccc(Br)cc1,-13.3%
CN(Cc1ccc(OC(F)(F)F)cc1)C1CCCc2ccccc21 (stereo not drawn),-17.3%[44.1 µM]
COCCNc1nc2c(S(=O)(=O)c3ccc(C)c(C)c3)nnn2c2ccc(Cl)cc12,11.8%
O=C(c1ccc(C(F)(F)F)cc1)N1CCN2C(=O)N(C3CCCCC3)C[C@H]2C1,-16.7%[44.1 µM]
O=C(c1ccc(Cl)cc1)c1cn(Cc2ccccc2)c2cc3c(cc2c1=O)OCCO3,11.2µM*
O=[N+]([O-])c1ccccc1CN1C[C@H](O)C[C@H]1c1nc(Cc2ccc(F)cc2Cl)no1,i
O=C(CC1CCCCN(Cc2ccccc2)C1=O)NCc1cccnc1 (stereo not drawn),-12.8%
